Peg3 imprint – inducers of genomic imprint erasure in mouse ES cells; mouse ES Peg3-LacZ reporter, beta-gal luminescence, 40 h; Potency, µM (series often up to 60.7 µM), without a hit: at the top dose activity change, positive = activation, most hits filed as activators; hit rate 0.02% among 110,000; AID 1948
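Each well holds 300 Peg3LacZ-Neo (maternal) female ES cells incubated 40 h at 37C, 5% CO2. LacZ is measured by BetaGlo luminescence, with AC50 and maximum efficacy derived from dose-response curves.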
IkB signaling – IkB pathway inhibition in ABC-DLBCL cells. ABC-DLBCL IkBa-CBG/CBR dual luciferase ratio, 4 h; response scale: scaled: untreated 0%, proteasome inhibitor 100%. Potency, µM (titrated, usually from 57.1 µM), without a hit: at the highest dose IkBa stabilization activation. hit rate 0.04% among 110,000; active = well fitted curve in the direction sought with a large enough effect in the signal ratio, not every such curve was filed as active; inconclusive = small, poorly fitted or top-dose-only effect, or a change in a side signal; the % refers to the signal ratio;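 note: the direction sought is a rising ratio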
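In this assay, an IκBα–CBG68 fusion accumulates when IKK-driven degradation is blocked; native CBR normalizes for cell number. OCI-Ly3 cells were treated 4 h with compound and doxycycline, then green and red light read after Chroma-Glo addition.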
p53ts 39C tox – kills p53ts cells at the nonpermissive temperature; hit rate 1.5% among 130,000; Potency, µM (series often up to 46.1 µM), without a hit: at the top dose activity change, negative = cell killing, actives largely listed as cytotoxic; H1299-p53A138V viability at 39C, ATP luminescence, 24 h; note: % is set by controls: 0 for no effect and ±100 for the full control effect; nearly all actives have a fitted effect of over 55% in size
p53ts 32C kill – kills p53ts cells at the permissive temperature; Potency, µM (series often up to 46.1 µM), for the others: at the highest dose activity change, negative = cytotoxicity, hits mostly cytotoxic; hit rate 0.93% among 130,000; H1299-p53A138V at 32C, ATP luminescence viability, 24 h;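 note: 0% = DMSO and -100% = full killing by reference compound; nearly all actives have a fitted effect of over 55% in size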
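Cells: H1299 p53ts (A138V), 600/well, pre-incubated 16–30 h at 37C. Cpd up to 46 uM, 24 h, 32C. Readout: ATPlite luminescence, 20 min RT. Normalization: DMSO vs tamoxifen 100 uM. AC50 by Hill equation.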
The depositor's hits bear a star; ? = inconclusive; . = no result given; ! = not active in a repeat; [ ] = remark or other dose. An excerpt weighted towards active compounds, which were near 1.7% of everything screened. Unless noted, calls come from the whole dose curve; as a rule, active = well fitted curve in the direction sought with a large enough effect; inconclusive = small, poorly fitted or top-dose-only effect, or another doubt; inactive = no such curve, though single readings can be large; an effect the other way counts as inactive or inconclusive. Potency is the fitted concentration of half-maximal effect.

SMILES | Peg3 imprint | IkB signaling | p53ts 39C tox | p53ts 32C kill
COc1cccc(-c2cc(C(=O)Nc3cnn(Cc4ccc(Cl)cc4Cl)c3)no2)c1 | -7%[10.9 µM] | 4% | 10µM* | ?
COc1cc2[nH]c(=O)n(CCCCCC(=O)N3CCN(c4cccc(C(F)(F)F)c4)CC3)c(=O)c2cc1OC | -8%[10.9 µM] | ? | 13µM* | ?
C[C@@H]1[C@H]2C=C[C@@H]1[C@@H](c1c3ccc(=O)c(O)c-3oc3c(O)c(O)ccc13)[C@@H]2C(=O)O | . | -1%[11.4 µM] | 2%[9.22 µM] | 6%[9.22 µM]
CC(C)(C)c1cc(C=C(C#N)C#N)cc(C(C)(C)C)c1O | -30% | ? | -23% | 10µM*
O=C(CCCN1CCC2(CC1)C(=O)N(CCc1ccc(N=C=S)cc1)CN2c1ccccc1)c1ccc(F)cc1 | . | 6% | . | .
Oc1ccc2c3c1O[C@H]1c4[nH]c5ccccc5c4C[C@@]4(O)C(C2)N(CC2CC2)CCC314 (stereo not given in full) | -8% | . | . | .
O=C1C[C@H]2OCCC=C3CN4CC[C@@]56c7ccccc7N1[C@@H]5[C@H]2[C@H]3C[C@@H]46 | . | 0%[11.4 µM] | . | .
O=S(=O)(NCCO)c1cc[c]([Sb](=[O])([OH])[OH])cc1 | . | 0%[11.4 µM] | 17%[9.22 µM] | 14%[9.22 µM]
COC(=O)C[C@]1(C(=O)OC)CN(C#N)N(c2ccc(Cl)cc2)C12c1ccccc1-c1ccccc12 | . | . | ? | 6.3µM*
COc1cccc(NC(=O)c2ccc3c(=O)n4nc(Nc5ccccc5OC)sc4nc3c2)c1 | -43%[10.9 µM] | ? | ? | -10%
C=CCn1c(O)c(C(C)=NCc2cc(OC)cc(OC)c2)c(=O)[nH]c1=O | -12% | 4% | ? | 10µM*
CC[C@]1(O)CC(O[C@@H]2CC(N(C)C)C(O)C(C)O2)c2c(cc3c(c2O)C(=O)c2c(O)cccc2C3=O)C1C(=O)OC (stereo not given in full) | -41% | . | ? | -17%
CC(=O)c1cccc(NC(=O)c2cc3c(s2)-c2c(C)cccc2OC3)c1 | -16%[10.9 µM] | ? | 5µM* | 10µM*
CC(C)N[C@@H](C)Cc1ccc(I)cc1 | . | -5% | -2% | -2%
C=CCn1c(O)c(C(C)=NCc2cccnc2)c(=O)[nH]c1=O | -3% | 2% | 3% | 5%
O=c1ccc2cc(O[C@@H]3O[C@@H](CO)[C@@H](O)[C@@H](O)[C@H]3O)c(O)cc2o1 | . | 2%[11.4 µM] | . | .
CCCCCCCC/C=C\CCCCCCCC(N)=O | -13% | 0% | 32µM* | -9%
Cc1ccc(Cl)cc1Nc1nn2c(=O)c3ccc(C(=O)NCc4cccs4)cc3nc2s1 | -20%[10.9 µM] | 1% | 16µM* | 13µM*
CSC([N-]/N=C/c1cccc(C)n1)=[S]=[Cu].CS[C@H]([S-])[N-]/N=C/c1cccc(C)n1 | . | ? | ? | 2µM*
CN(C)c1ccc(N=O)cc1 | ? | ? | ? | 1%[1.84 µM]
COc1ccc2c(c1)[C@]13CCCC[C@@H]1[C@H](C2)NCC3 | . | -2% | -10% | 18%
O=C(CSc1oc(-c2ccccc2)nc1S(=O)(=O)c1ccc(Cl)cc1)Nc1ccc(F)cc1 | 5%[10.9 µM] | ? | 13µM* | ?
CC[C@H]1CN2CC[C@@H]1C[C@@H]2[C@H](O)c1ccnc2ccccc12 | . | 1%[11.4 µM] | . | .
CC(=O)c1cccc(NC(=O)c2cccn(Cc3cccc(C)c3)c2=O)c1 | -1%[10.9 µM] | ? | 8% | -2%
CC1=C(O)C(=O)[C@H]2O[C@@H]2C1=O | -28% | ? | ? | 16µM*
SMILES | Peg3 imprint | IkB signaling | p53ts 39C tox | p53ts 32C kill
N[C@H](Cn1cc(I)c(=O)[nH]c1=O)C(=O)O | . | 2% | . | .
COc1cc(C=C(C#N)C#N)cc(O)c1O | -25% | 3% | -25% | -25%
C=C(C)CN1CC[C@@]23c4c5ccc(O)c4O[C@H]2c2[nH]c4ccccc4c2C[C@]3(O)[C@@H]1C5 | -11% | ? | 32µM* | ?
CC[C@@]12CCCN3CC[C@@]4(c5ccc(OC)c(O)c5N(C(C)=O)[C@H]4CC1)[C@H]32 | . | -2%[11.4 µM] | . | .
CC[C@@]1(O)CC(O)c2c(cc3c(c2O)C(=O)c2c(O)ccc(O)c2C3=O)C1C(=O)OC (stereo not given in full) | -14% | . | 13µM* | ?
C[C@]12Cc3cn4c(nc3C=C1CC[C@H]1[C@@H]2CC[C@@]2(C)[C@H]1CC[C@@]2(O)C#N)nc1ccccc14 | . | ? | 14% | ?
CN1CCN(c2ccc([N+](=O)[O-])c3[nH]o[n+](=O)c23)CC1 | . | ? | -21%[9.22 µM] | ?
CCOc1ccc(NC(=O)CSc2oc(-c3ccccc3)nc2S(=O)(=O)c2ccc(Cl)cc2)cc1 | -34%[10.9 µM] | -3% | 2µM* | ?
Cn1ncnc2c(=O)n(C)c(=O)nc1-2 | -34% | ? | 5µM* | 0.79µM*
